Sampled rows, rich in hits. Any-hit rate of the full collection: about 11%.
G9a inh = blocks human histone lysine methyltransferase G9a. G9a H3K9 monomethylation, AlphaScreen, 2 h. Potency, µM (top dose mostly 102 µM), for the others: at the highest dose activity, negative = inhibition, most hits filed as inhibitors. actives 8.8% (n = 350,000). AID 504332; also: % is scaled to controls: 0 for no effect and ±100 for the full control effect; nearly all actives have a fitted effect of over 75% in size
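Using a bead-based AlphaScreen, monomethylated H3K9 product from 2 h room-temperature reactions (G9a 20 nM, peptide 500 nM, SAM 20 uM) was detected with 0.5 ug/mL rabbit anti-H3K9me1 antibody.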
JMJD2A Tudor inh = inhibitors of human JMJD2A Tudor domain; AlphaScreen JMJD2A-Tudor / H3K4me3 peptide binding; AID 504339; actives 4.4% (n = 390,000); O75164; Potency, µM (titrated, usually from 114 µM), for the others: at the top dose activity change, negative = inhibition, actives largely listed as inhibitors; also: % is scaled to controls: 0 for no effect and ±100 for the full control effect; nearly all actives have a fitted effect of over 50% in size
BAZ2B inh = inhibitors of human BAZ2B bromodomain | Q9UIF8 | AlphaScreen BAZ2B-H3K14Ac peptide displacement | Potency, µM (series often up to 114 µM), inactives show at the top dose activity change, negative = inhibition, most hits filed as inhibitors | actives 4.4% (n = 360,000) | AID 504333; also: % is scaled to controls: 0 for no effect and ±100 for the full control effect; nearly all actives have a fitted effect of over 60% in size
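Complex of BAZ2B and biotin-H3K14Ac (50 nM apiece) forms over 30 min at RT, then faces library compounds up to 110 uM for another 30 min; AlphaScreen beads added, 20 min dark incubation, luminescence read.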
HP1b chromo inh = inhibitors of HP1-beta chromodomain binding to methylated histone tails; P83916; AlphaScreen HP1-beta / biotin-H3K9me3 peptide binding; Potency, µM (highest dose often 114 µM), for the others: at the highest dose activity change, negative = inhibition, usual class: inhibitors; actives 0.56% (n = 390,000); also: nearly all actives have a fitted effect of over 70% in size
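Compound inhibition of the preformed complex between 50 nM HP1-beta and 50 nM biotinylated H3K9me3 peptide was read by AlphaScreen. Buffer was PBS pH 7.4 with 0.01% Tween-20. Incubations ran 30 min at room temperature, with 10 ug/mL donor/acceptor beads.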
L3MBTL1 block = L3MBTL1 (human) inhibition; AlphaScreen L3MBTL1–H3K9me1 peptide binding; Potency, µM (highest dose often 57.1 µM), for the others: at the highest dose activity, negative = inhibition, hits mostly inhibitors; Q9Y468; AID 485360; actives 0.66% (n = 230,000); also: % is scaled to controls: 0 for no effect and ±100 for the full control effect; nearly all actives have a fitted effect of over 60% in size
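Read-out is AlphaScreen signal from streptavidin donor and nickel chelate acceptor beads (10 ug/mL final each) bridging L3MBTL1 (50 nM) and biotinylated K9-monomethylated H3(1-15) peptide (75 nM), after 30 min compound exposure at room temperature.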
Starred values were filed as active, the others as inactive; [ ] = remark or other dose. Calls follow the shape of the dose curve; as a rule, active = well fitted inhibition curve with a large enough effect; inconclusive = small, poorly fitted or top-dose-only effect; inactive = no such curve, though single readings can be large or run the other way. Potency is read from the fitted curve at half-maximal effect.

`Cc1cc2nc(-c3cccc(NC(=O)C(C)C)c3C)oc2cc1C` gave G9a inh inconclusive, JMJD2A Tudor inh -16%, BAZ2B inh -8% and HP1b chromo inh 44%.
Screening COc1cccc(C(=O)Nc2ccc(-c3nc4ccccc4s3)cc2Cl)c1 returned G9a inh 14%[59 µM], JMJD2A Tudor inh -7%, BAZ2B inh 4% and HP1b chromo inh 21%.
`S=C(CN1CCCC1=S)N1CCOCC1` gave JMJD2A Tudor inh -1% and HP1b chromo inh 29%.
For CCc1ccc(-c2cc(C(=O)N/N=C/c3c[nH]c4ccccc34)[nH]n2)cc1 the results were G9a inh 45%, JMJD2A Tudor inh inconclusive, HP1b chromo inh 13% and L3MBTL1 block -12%.
For Cc1ccc(-c2c3c(=O)n(C)c(=O)n(C)c3c3c(C)nc4ccccc4n23)cc1 the results were G9a inh -3%[59 µM], JMJD2A Tudor inh 0%, BAZ2B inh -2% and HP1b chromo inh 47%.
Screening Cc1ccc2oc(Nc3nc(-c4ccccc4)cc(=O)[nH]3)nc2c1 returned G9a inh 79µM*, JMJD2A Tudor inh inconclusive, BAZ2B inh inconclusive, HP1b chromo inh 12% and L3MBTL1 block -5%.
Screening COc1cccc(CSc2nc3cc(C(=O)NC4CCCC4)ccc3c(=O)n2Cc2ccccc2)c1 returned G9a inh 0%[59 µM], JMJD2A Tudor inh -6%, BAZ2B inh 4% and HP1b chromo inh 26%[57 µM].
Screening CC(=O)c1c(C)nn(CCC(=O)O)c1C returned G9a inh -41%, JMJD2A Tudor inh 40µM*, BAZ2B inh -3%, HP1b chromo inh inconclusive and L3MBTL1 block -16%.
`COc1ccc(Cl)cc1NC(=O)CCN1CCN(C)CC1` gave G9a inh 19%[12.7 µM], JMJD2A Tudor inh -17%, BAZ2B inh inconclusive and HP1b chromo inh 5%.
`COc1cc(C2C=C(C(=O)O)Nc3ncnn32)ccc1O` (stereo unspecified) gave G9a inh 13µM*, JMJD2A Tudor inh 79µM*, BAZ2B inh -32% and HP1b chromo inh 27%.
Screening COC(=O)c1ccccc1NC(=O)Cn1c(=O)n(CCCC(=O)NCCc2ccc(OC)c(OC)c2)c(=O)c2ccccc21 returned G9a inh -32%[59 µM], JMJD2A Tudor inh -10%, BAZ2B inh 2% and HP1b chromo inh 33%.
CCOc1cc(CNCc2cccs2)cc(Br)c1OC was read as G9a inh -23%, JMJD2A Tudor inh 8%, BAZ2B inh 8%, HP1b chromo inh 43% and L3MBTL1 block 12%.
Screening Cc1ccc(-c2nc3ccccc3c(=O)n2NC(=S)N(C)C)cc1 returned G9a inh 4µM*, JMJD2A Tudor inh -11%, BAZ2B inh 7%, HP1b chromo inh inconclusive and L3MBTL1 block 6%.
Screening CCOC(=O)C1CCN(Cc2ccc(OCc3ccccc3)cc2)CC1 returned G9a inh 28µM*, JMJD2A Tudor inh 28µM*, BAZ2B inh -37%, HP1b chromo inh inconclusive and L3MBTL1 block -2%.
For CCN1CCN(Cc2c(O)ccc3c2O/C(=C\c2ccccc2)C3=O)CC1 the results were G9a inh 79µM*, JMJD2A Tudor inh -11%, BAZ2B inh inconclusive and HP1b chromo inh 42%.
Screening NC(=S)N/N=C1\CC(n2nnn(-c3cccc(Cl)c3)c2=S)C2COC1O2 (stereo unspecified) returned G9a inh 40µM*, JMJD2A Tudor inh inconclusive, BAZ2B inh inconclusive and HP1b chromo inh -21%.
Cc1cc(Cl)c2oc(C(=O)N3CCCCC3CCN3CCCC3=O)c(C)c2c1 (stereo unspecified) was read as JMJD2A Tudor inh -15%, BAZ2B inh 50µM* and HP1b chromo inh 18%.
For COc1ccc(N(CC(=O)Nc2ccccc2C(=O)O)S(=O)(=O)c2ccc(C)c([N+](=O)[O-])c2)cc1 the results were G9a inh 40µM*, JMJD2A Tudor inh -26%, BAZ2B inh inconclusive, HP1b chromo inh 23% and L3MBTL1 block -8%.

Screens: PubChem, National Center for Advancing Translational Sciences (NCATS)
